Experimental data taken from the supplement of paper PMC10849652.
Of roughly 7,900 targets only a part is listed; those with a hit were picked by preference. About 0.6% of all pairs of compound and target were hits.

These targets were tested with C1=CC(=C(C=C1Cl)C2=NC3=NC=CN=C3C(=N2)NC4=CC=NC=C4)F (assay: log2 fold change, soluble protein after heating vs DMSO (PISA); higher = thermal stabilisation; K562 cells, 10 uM, 30 min; active = over 0.2 and 3.5 SD of the protein, either way, in both replicates (recomputed)).
Outline: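 K562 cells at 2×10^6 cells/mL were given 10 μM compound for 30 min. Aliquots then went through 3 min of heating across 48°C-58°C, were pooled, and were extracted in PBS with 0.5% NP-40 at 4°C, and the supernatant after 21,000xg for 90 min was quantified by TMTpro 16plex LC-MS/MS with channel sums equalised. Thermal stability relative to control samples, from duplicates, is given as log2 fold change.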

UniProt Q9ULX6, sequence (Q9ULX6 whole entry, looked up): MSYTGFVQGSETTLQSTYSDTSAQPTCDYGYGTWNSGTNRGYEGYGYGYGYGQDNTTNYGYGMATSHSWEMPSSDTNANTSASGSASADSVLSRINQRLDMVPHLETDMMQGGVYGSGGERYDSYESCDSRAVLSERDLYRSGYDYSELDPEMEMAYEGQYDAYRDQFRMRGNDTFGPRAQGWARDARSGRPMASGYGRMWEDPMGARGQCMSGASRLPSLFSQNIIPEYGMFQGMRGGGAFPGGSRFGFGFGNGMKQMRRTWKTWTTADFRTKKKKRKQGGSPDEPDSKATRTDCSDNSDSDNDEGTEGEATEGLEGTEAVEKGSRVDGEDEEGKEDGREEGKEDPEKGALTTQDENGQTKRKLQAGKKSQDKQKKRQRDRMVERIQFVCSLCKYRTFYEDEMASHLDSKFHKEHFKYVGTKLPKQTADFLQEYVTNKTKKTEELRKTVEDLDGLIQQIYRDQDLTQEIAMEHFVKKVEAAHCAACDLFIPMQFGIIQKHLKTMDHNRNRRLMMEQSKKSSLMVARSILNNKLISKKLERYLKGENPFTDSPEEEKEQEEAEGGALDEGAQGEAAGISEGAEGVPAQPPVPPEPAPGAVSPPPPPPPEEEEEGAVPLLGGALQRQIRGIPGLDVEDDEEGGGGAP
UniProt Q02252, sequence (Q02252 whole entry, looked up): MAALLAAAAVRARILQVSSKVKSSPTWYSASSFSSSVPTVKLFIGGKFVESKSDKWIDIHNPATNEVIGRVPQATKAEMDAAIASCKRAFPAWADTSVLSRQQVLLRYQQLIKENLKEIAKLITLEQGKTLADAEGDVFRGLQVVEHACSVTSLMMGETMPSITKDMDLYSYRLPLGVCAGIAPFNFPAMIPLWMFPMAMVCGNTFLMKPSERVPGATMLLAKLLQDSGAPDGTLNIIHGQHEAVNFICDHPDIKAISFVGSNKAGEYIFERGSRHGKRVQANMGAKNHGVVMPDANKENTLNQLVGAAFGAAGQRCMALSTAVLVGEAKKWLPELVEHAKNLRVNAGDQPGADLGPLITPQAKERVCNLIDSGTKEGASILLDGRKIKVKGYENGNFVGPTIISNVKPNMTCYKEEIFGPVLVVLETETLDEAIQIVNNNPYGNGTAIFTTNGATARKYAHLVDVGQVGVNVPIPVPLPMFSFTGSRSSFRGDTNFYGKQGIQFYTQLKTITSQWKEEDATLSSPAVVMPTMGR
UniProt P21283, sequence (P21283 whole entry, looked up): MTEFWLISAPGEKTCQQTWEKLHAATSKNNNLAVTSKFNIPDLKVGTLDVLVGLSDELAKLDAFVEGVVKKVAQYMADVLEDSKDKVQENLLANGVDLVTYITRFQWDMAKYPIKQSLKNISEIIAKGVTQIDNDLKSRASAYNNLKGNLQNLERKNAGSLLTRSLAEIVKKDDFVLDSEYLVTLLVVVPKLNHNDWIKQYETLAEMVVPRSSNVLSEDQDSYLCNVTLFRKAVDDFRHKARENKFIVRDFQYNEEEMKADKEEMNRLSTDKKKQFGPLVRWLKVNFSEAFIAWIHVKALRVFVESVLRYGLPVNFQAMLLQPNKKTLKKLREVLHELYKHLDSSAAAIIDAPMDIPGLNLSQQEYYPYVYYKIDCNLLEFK
UniProt Q93084, sequence (Q93084 whole entry, looked up): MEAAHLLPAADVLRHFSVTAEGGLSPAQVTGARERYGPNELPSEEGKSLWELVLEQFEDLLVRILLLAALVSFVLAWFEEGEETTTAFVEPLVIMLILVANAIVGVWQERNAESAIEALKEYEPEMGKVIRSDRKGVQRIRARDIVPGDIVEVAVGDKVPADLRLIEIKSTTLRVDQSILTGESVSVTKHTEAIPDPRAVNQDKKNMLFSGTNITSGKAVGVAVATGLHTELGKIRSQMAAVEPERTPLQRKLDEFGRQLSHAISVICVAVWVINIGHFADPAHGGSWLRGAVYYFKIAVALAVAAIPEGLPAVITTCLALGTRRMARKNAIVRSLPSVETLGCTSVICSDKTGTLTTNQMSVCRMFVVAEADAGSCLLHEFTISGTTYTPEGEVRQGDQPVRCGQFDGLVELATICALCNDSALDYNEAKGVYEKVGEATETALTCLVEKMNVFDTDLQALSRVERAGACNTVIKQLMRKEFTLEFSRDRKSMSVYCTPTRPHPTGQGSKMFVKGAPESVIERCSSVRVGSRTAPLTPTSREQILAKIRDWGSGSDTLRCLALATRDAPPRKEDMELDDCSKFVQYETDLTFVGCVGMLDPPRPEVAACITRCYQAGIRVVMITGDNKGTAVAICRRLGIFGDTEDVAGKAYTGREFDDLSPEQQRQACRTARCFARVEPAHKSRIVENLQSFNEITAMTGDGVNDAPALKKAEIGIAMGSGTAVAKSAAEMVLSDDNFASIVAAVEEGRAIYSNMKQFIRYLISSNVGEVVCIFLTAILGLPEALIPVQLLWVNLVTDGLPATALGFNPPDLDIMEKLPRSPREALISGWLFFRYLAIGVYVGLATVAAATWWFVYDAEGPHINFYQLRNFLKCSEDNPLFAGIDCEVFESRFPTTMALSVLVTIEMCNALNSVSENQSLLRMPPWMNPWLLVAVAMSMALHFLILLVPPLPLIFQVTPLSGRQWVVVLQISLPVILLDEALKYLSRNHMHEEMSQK
UniProt Q9Y2Y0, sequence (Q9Y2Y0 whole entry, looked up): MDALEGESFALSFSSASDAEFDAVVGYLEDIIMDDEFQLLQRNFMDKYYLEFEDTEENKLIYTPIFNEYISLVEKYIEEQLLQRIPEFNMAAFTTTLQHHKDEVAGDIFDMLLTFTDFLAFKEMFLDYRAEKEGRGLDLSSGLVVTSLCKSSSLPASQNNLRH
UniProt Q9Y6H3, sequence (Q9Y6H3 whole entry, looked up): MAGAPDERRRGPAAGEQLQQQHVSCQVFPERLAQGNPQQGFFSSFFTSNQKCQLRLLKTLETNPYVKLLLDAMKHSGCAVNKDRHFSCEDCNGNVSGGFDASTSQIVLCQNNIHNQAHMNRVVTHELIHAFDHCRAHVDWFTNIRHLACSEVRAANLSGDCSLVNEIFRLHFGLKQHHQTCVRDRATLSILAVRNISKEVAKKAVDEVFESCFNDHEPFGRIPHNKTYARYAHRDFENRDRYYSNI
UniProt P54709, sequence (P54709 whole entry, looked up): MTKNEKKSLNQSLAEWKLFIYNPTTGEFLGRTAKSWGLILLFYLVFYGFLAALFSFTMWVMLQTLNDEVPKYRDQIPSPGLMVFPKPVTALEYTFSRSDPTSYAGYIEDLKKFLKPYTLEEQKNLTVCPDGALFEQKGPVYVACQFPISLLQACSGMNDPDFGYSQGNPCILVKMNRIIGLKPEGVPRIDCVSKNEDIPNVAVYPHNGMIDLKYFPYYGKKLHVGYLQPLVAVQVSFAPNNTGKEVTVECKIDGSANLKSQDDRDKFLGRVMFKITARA
UniProt Q07960, sequence (Q07960 whole entry, looked up): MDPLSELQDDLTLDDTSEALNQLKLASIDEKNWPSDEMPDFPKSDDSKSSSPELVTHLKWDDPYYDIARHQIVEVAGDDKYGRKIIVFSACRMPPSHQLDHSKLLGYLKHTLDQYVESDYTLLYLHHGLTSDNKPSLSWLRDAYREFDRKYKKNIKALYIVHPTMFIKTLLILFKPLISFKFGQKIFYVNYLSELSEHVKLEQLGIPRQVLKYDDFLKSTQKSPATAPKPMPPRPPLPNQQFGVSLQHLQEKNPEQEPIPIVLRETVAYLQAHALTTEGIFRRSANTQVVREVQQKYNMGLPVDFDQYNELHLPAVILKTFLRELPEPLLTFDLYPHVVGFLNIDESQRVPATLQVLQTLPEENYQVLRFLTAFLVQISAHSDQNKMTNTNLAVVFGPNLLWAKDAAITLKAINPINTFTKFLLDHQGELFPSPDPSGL
UniProt P42025, sequence (P42025 whole entry, looked up): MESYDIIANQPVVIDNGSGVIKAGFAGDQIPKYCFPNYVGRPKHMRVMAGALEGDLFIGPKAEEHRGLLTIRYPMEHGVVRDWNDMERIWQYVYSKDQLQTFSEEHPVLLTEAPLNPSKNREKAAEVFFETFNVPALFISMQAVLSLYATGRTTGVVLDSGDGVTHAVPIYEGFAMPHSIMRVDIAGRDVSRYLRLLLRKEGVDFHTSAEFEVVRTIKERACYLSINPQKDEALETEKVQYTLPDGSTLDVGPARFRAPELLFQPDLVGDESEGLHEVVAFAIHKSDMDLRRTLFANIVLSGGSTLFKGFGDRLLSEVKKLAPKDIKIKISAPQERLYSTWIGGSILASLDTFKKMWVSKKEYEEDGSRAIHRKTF
UniProt P56211, sequence (P56211 whole entry, looked up): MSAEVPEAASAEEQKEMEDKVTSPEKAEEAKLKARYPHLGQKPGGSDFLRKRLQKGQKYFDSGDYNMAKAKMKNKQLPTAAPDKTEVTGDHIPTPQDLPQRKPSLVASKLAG
UniProt Q9NRZ7, sequence (Q9NRZ7 whole entry, looked up): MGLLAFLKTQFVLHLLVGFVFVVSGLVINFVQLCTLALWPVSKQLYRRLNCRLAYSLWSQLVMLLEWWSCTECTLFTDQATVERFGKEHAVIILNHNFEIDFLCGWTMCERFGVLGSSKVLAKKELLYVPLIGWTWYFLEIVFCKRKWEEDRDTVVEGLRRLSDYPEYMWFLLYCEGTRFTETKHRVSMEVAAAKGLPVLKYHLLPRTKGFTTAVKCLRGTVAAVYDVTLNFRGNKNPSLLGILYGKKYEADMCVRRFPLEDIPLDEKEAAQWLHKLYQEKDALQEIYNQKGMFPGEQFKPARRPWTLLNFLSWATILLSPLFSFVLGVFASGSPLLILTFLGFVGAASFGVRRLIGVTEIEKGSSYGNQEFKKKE
UniProt Q9NX46, sequence (Q9NX46 whole entry, looked up): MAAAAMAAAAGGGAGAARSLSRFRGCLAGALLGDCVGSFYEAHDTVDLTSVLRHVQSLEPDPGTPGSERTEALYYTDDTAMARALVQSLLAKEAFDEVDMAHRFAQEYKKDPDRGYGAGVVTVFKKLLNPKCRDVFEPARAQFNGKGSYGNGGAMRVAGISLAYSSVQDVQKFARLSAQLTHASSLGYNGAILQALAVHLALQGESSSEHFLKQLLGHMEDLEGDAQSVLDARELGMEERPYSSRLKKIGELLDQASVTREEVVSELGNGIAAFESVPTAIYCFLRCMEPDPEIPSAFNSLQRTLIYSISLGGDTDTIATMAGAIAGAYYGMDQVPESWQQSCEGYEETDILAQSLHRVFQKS

log2 fold change, inactive:
ATP6V0A1 isoform 3 (UniProt Q93050) -0.176
ADPRHL2 (UniProt Q9NX46) 0.122
BUB1B isoform 3 (UniProt O60566) -0.049
ATP2A3 isoform 2 (UniProt Q93084) 0.053
ACIN1 (UniProt Q9UKV3) -0.033
AIP (UniProt O00170) 0.133
ATP1B3 (UniProt P54709) -0.002
ALDH9A1 (UniProt P49189) 0.035
ATP6V1C1 (UniProt P21283) -0.135
APPL1 (UniProt Q9UKG1) 0.055
AKAP8L (UniProt Q9ULX6) 0.074
ATP23 (UniProt Q9Y6H3) -0.017
ASNS (UniProt P08243) 0.053
ACTR1B (UniProt P42025) -0.145
ARPP19 (UniProt P56211) 0.076
ARHGAP1 (UniProt Q07960) 0.025
AGPAT3 isoform 3 (UniProt Q9NRZ7) 0.028
ATP13A2 (UniProt Q9NQ11) 0.011
ALDH6A1 (UniProt Q02252) 0.061
ATR (UniProt Q13535) -0.039
ARL2BP (UniProt Q9Y2Y0) 0.041
AUP1 (UniProt Q9Y679) 0.068
